Source: PubChem BioAssay (NCATS)
Records with an inconclusive call do not appear. Activity calls are given as the source filed them. Unless noted, calls come from the whole dose curve; as a rule, active = well fitted curve in the direction sought with a large enough effect; inconclusive = small, poorly fitted or top-dose-only effect, or another doubt; inactive = no such curve, though single readings can be large; an effect the other way counts as inactive or inconclusive.

How the values were obtained:
[1] = qHTS for Inhibitors of Cell Surface uPA Generation: Validation Assay (AID 493164); details: mouse cells, plasminogen activation; series mostly up to 38.3 µM
Summary of the method: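 RAW 264.7 cells (4000/well) were plated overnight, then exposed for 18 h at 37 C, 5% CO2 to compounds in a 7-point 1:5 titration (2.45 nM–38.3 uM final). Intracellular ATP was read by ATP-Lite luminescence.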

[2] = target: Galactokinase (Homo sapiens) (UniProt P51570); experiment: qHTS Validation Assay for Inhibitors of Human Galactokinase (GALK) (AID 493189); details: purified human GALK enzyme activity, qHTS 7-point titration; series mostly up to 57.5 µM
Summary of the method: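 Inhibition was measured as remaining ATP, detected by luciferase luminescence after a 1 h room-temperature reaction. Final conditions: 5 nM GALK, 100 uM galactose, 35 uM ATP, pH 8.0 HEPES buffer.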

[3] = target: Peptidyl-prolyl cis-trans isomerase NIMA-interacting 1 (Homo sapiens) (UniProt Q13526); experiment: qHTS Validation Assay to Find Inhibitors of Pin1 (AID 504536; active = well fitted inhibition curve with a large enough effect in the polarisation, with a control signal flat, not every such curve was filed as active; the % refers to the polarisation); details: Pin1 fluorescence polarization peptide binding assay; series mostly up to 57.5 µM
Summary of the method: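 Fluorescence polarization competition: compounds (titration) displace HiFluor-488-labeled Pin1-1b peptide from Pin1 (0.3 uM final) in pH 7.5 HEPES buffer with DTT, 10 min at room temperature; %Activity normalized to no-enzyme wells, curves fitted.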

[4] = target: Phosphoglycerate kinase, glycosomal (Trypanosoma brucei brucei) (UniProt P07378); experiment: qHTS Validation Assay to Find Inhibitors of Phosphoglycerate Kinase (AID 504547); details: enzymatic PGK inhibition, coupled luminescence read-out; series mostly up to 57.5 µM
Summary of the method: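 Inhibition of the enzyme is judged by a Kinase-Glo Plus luminescent signal following a one-hour incubation at room temperature. Because 1,3-BPG is unstable, it is made in situ by GAPDH at 100nM final; no-PGK wells define the baseline.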

[5] = Inducers of the Endoplasmic Reticulum Stress Response (ERSR) in human glioma: Validation (AID 504836); details: human glioma cells, ER stress response reporter; series mostly up to 38.3 µM
Summary of the method: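 ERSR induction read as luciferase luminescence (Bright-Glo, 10 min at room temperature) in stably transfected human U87-MG glioma cells exposed to compounds for 16 h, using GRP78 as sensor.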

[6] = target: Ubiquitin carboxyl-terminal hydrolase 1 (Homo sapiens) (UniProt O94782); experiment: Inhibitors of USP1/UAF1: Pilot qHTS (AID 504865); details: purified USP1/UAF1, Ub-rhodamine cleavage fluorescence; series mostly up to 114 µM;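 note: rhodamine fluorescence freed from ubiquitin-rhodamine substrate followed over time; top concentration of the series differs between compounds; nearly all actives have a fitted effect of over 35% in size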
Summary of the method: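 Deubiquitinase activity followed as kinetic rhodamine fluorescence release from 150 nM Ub-Rho. 1 nM USP1/UAF1 with compound, after 15 min room-temperature preincubation, in HEPES pH 7.8 buffer containing TCEP, EDTA, BSA and Tween-20.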

[7] = Validation screen for small molecules that induce DNA re-replication in SW480 colon adenocarcinoma cells (AID 504364); details: DNA re-replication phenotype (high-content imaging); series mostly up to 46.1 µM
Summary of the method: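 250 cells/well; compound pinned in; 48 hr, 37 C, 5% CO2; Hoechst added, 40 min; nuclear fluorescence imaged, 405 ex / 500-530 em; re-replication scored as increase in high-intensity nuclei.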

[8] = target: phosphoglycerate mutase (Leishmania major) (UniProt Q4Q090); experiment: qHTS Validation Assay to Find Inhibitors of Phosphoglycerate Mutase (AID 504548); details: biochemical enzyme activity; series mostly up to 57.5 µM
Summary of the method: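 Lm PGAM 1.25nM final; 100 mM TEA pH 7.6, 5 mM MgCl2, 0.01% Tween-20; 45 min RT; Kinase-GloPlus, 10 min; end-point luminescence. Enzyme-free wells as negative controls.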

[9] = qHTS for Inhibitors of ATXN expression: Validation of Cytotoxic Assay (AID 588349); details: cytotoxicity counter-screen for ATXN expression inhibitors, cell viability; series mostly up to 57.1 µM
Summary of the method: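 Read-out: ATP-based luminescence (CellTiter Glo) reflecting viability of HEK293 cells after 72 hr incubation at 37 degrees C with a concentration series of each compound.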

[10] = qHTS for Inhibitors of ATXN expression: Validation (AID 588378); details: cell-based ATXN2 expression reporter assay, luminescence; series mostly up to 57.1 µM; note: nearly all actives have a fitted effect of over 75% in size
Summary of the method: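 Luciferase luminescence (Bright-Glo) from an ATXN2-FFLuc HEK293 line after 24 h compound exposure at 37 °C, preceded by a CellTiter-Fluor fluorescence viability read. Serial dilutions of a reference ATXN2 inhibitor and a luciferase inhibitor served as controls.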

Measured: Potency

Sequence of Galactokinase (Homo sapiens) (P51570 whole entry, looked up): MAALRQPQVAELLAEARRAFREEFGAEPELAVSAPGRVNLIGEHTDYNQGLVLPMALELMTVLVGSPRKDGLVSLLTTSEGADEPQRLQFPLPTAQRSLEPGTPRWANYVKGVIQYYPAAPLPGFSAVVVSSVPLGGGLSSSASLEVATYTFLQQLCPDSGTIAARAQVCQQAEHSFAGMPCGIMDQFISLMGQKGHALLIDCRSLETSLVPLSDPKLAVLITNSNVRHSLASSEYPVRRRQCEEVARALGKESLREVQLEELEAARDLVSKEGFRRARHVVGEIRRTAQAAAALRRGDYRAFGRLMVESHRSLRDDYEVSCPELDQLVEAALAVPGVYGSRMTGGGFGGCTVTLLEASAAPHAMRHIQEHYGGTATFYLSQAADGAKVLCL
Sequence of phosphoglycerate mutase (Leishmania major) (Q4Q090 1-553): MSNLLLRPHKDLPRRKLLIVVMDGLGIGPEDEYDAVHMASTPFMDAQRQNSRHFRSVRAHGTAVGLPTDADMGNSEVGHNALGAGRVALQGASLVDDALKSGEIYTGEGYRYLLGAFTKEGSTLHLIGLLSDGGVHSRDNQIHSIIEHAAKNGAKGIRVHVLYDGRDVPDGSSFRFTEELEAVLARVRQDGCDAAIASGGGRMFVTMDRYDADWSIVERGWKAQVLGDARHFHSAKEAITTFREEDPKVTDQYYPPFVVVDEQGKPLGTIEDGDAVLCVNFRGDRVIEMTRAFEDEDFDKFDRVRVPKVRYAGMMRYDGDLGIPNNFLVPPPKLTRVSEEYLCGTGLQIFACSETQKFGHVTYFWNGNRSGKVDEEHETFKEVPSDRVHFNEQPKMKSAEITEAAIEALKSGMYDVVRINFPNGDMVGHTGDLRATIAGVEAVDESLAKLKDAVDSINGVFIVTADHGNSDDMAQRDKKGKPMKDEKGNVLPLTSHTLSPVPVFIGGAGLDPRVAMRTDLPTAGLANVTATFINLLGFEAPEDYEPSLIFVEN
Sequence of Phosphoglycerate kinase, glycosomal (Trypanosoma brucei brucei) (P07378 whole entry, looked up): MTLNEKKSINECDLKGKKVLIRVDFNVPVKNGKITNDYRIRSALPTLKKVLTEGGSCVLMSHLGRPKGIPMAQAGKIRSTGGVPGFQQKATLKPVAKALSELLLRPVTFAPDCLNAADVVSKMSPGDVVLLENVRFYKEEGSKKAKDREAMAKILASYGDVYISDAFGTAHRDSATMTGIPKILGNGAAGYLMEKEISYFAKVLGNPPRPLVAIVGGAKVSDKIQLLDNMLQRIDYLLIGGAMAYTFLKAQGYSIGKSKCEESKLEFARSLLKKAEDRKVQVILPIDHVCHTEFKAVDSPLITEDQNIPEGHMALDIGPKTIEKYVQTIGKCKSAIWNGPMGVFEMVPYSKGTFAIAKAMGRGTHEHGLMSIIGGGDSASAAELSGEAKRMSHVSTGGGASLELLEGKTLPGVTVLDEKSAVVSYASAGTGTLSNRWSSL
Sequence of Ubiquitin carboxyl-terminal hydrolase 1 (Homo sapiens) (O94782 whole entry, looked up): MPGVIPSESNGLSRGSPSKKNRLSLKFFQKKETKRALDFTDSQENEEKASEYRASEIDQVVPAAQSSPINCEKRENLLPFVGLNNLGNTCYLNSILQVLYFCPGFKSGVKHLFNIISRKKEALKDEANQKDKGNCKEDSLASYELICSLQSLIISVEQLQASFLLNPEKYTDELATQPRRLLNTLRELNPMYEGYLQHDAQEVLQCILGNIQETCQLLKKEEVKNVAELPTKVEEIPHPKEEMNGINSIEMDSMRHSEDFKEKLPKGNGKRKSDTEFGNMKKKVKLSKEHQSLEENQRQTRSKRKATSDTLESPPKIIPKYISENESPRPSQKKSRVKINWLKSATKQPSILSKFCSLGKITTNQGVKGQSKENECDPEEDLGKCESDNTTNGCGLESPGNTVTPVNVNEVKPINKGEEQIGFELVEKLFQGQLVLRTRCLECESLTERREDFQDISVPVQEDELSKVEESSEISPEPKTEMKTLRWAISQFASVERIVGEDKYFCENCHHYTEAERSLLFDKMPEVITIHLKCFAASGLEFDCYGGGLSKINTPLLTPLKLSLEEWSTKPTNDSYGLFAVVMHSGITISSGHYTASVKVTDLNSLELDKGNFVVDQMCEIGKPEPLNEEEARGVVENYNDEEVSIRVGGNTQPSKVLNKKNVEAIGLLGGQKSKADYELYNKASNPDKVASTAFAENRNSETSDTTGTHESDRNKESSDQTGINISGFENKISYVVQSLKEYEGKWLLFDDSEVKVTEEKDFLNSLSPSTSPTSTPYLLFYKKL
Sequence of Peptidyl-prolyl cis-trans isomerase NIMA-interacting 1 (Homo sapiens) (Q13526 whole entry, looked up): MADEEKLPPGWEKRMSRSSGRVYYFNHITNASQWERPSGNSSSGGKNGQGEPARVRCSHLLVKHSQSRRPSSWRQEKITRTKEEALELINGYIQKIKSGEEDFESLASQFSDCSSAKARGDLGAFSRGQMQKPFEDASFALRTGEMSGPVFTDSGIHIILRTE

COc1ccc2c(c[n+](C)c3c4cc5c(cc4ccc23)OCO5)c1OC
inactive: [1] | [2] | [3] | [4] | [5] | [6]

CN[C@@H](C)[C@H](O)c1ccccc1
inactive: [2] | [7]

NCc1cc(=O)[nH]o1
inactive: [1] | [2] | [7] | [4] | [8] | [5] | [6] | [9] | [10]

CCCN(CCC)[C@@H]1CCc2ccc(O)cc2C1
inactive: [1] | [2] | [7] | [4] | [8] | [5] | [6] | [9] | [10]

c1ccc(C2(c3ccccc3)CC2C2=NCCN2)cc1 (stereo not drawn)
inactive: [1] | [4] | [8] | [5] | [6] | [9]

c1ccc(CCCN2CCN(CCOC(c3ccccc3)c3ccccc3)CC2)cc1
inactive: [1] | [2] | [4] | [8] | [5] | [6]

C=CCN1CC[C@]23CCCCC2[C@H]1Cc1ccc(O)cc13 (stereo partly drawn)
inactive: [1] | [2] | [7] | [4] | [8] | [5] | [6] | [10]

COc1cc(C(O)CN)ccc1O (stereo not drawn)
inactive: [1] | [2] | [7] | [4] | [8] | [5] | [6] | [9] | [10]

CC(=O)Oc1ccccc1C(=O)O
inactive: [5]

C[C@@H](N)C1CCC(C(=O)Nc2ccncc2)CC1 (stereo partly drawn)
inactive: [5]

C[N+]1(C)C2CC(OC(=O)[C@H](CO)c3ccccc3)CC1C1OC12 (stereo partly drawn)
inactive: [10]
